Laboratory results as given in paper PMC4336329 (PLoS ONE, 2015).
Screen size: about 310,000 compounds; about 14,000 (4.5%) showed an effect of 50% or more. The effect is printed as a negative number. The list comes from a sample in which strong results are over-represented; it also holds similar structures and randomly drawn compounds.

What follows are compounds tested against human ether-à-go-go-related gene (hERG) potassium channel (human, UniProt Q12809) (assay: primary screen, population patch clamp on CHO cells stably expressing hERG; higher = less effect of the substance).
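Further: peak tail current of the secondary pulse compared with the same well before compound.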

human ether-à-go-go-related gene (hERG) potassium channel, sequence (Q12809 whole entry, looked up): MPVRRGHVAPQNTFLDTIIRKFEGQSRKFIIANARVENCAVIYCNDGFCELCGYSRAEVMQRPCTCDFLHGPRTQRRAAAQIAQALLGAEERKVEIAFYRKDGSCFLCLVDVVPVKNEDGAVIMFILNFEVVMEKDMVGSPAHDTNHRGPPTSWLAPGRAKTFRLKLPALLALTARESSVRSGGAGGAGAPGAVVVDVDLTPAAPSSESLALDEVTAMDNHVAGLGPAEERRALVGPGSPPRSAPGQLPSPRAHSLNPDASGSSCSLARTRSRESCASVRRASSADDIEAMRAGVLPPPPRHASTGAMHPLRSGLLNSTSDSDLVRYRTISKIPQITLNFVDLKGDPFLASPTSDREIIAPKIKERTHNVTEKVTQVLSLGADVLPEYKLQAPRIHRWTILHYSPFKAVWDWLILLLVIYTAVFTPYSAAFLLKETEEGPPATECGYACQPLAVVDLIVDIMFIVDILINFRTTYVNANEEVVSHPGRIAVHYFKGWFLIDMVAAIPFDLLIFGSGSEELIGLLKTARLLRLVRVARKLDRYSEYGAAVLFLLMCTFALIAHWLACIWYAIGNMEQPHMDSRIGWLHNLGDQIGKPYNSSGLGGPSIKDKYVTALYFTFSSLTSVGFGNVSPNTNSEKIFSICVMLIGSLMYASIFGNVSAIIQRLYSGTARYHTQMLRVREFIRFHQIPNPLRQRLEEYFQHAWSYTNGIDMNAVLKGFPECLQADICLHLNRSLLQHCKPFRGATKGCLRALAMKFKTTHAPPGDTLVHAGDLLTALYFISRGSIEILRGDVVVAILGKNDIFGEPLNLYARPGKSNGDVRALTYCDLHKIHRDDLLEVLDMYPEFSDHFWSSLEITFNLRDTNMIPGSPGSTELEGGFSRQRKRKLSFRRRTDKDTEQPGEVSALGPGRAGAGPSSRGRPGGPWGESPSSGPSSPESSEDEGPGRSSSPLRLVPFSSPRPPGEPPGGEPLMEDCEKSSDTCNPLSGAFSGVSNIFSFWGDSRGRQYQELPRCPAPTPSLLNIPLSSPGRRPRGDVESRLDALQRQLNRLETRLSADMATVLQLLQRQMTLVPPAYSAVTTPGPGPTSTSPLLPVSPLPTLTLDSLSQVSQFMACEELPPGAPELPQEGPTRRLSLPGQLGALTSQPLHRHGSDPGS

Row | Structure (SMILES) | hERG current change (%, negative = inhibition) at 10uM [%]
1 | COc1ccc(-n2c(Cc3cccc([N+](=O)[O-])c3)nc3ccccc3c2=O)cc1 | -69.4
2 | CC(Cc1cnccn1)NCc1c(C(=O)N2CCCCCCC2)nc2ccc(Cl)cn12 (centres unmarked) | -12.8
3 | CCCn1c(=O)[nH]c(=O)c2c1nc(-c1ccc(OC)c(Br)c1)n2CCOC | -20.1
4 | O=C(O)CCCCCNC(=O)CCn1cnc2ccccc2c1=O | 5.02
5 | O=C(O)CC1(CC(=O)Nc2cc(C(F)(F)F)cc(C(F)(F)F)c2)CCCCC1 | 18.6
6 | C=CCNc1oc(/C=C/c2ccccc2)nc1C#N | -28
7 | CCOC(=O)C1CCN(S(=O)(=O)c2ccc(C)cc2)CC1 | 3.36
8 | CC1=NN(C(C)C)C(=O)C1 | 8.62
9 | CC(C)N(O)C(=O)NC(C)(C)C | 11.5
10 | O=C(c1cc(-c2ccco2)nc2ccccc12)N1CCN(c2ccc(F)cc2)CC1 | -28.8
11 | CNC(=O)c1ccc(OCc2ccccc2)c(OC)c1 | 3.11
12 | Cl.N=c1sccn1CC(=O)Nc1ccc(S(N)(=O)=O)cc1 | 18.2
13 | CN(C)CC1CCCCC1OC(=O)c1ccc(Cl)cc1Cl.Cl (centres unmarked) | -56.5
14 | CCOC(=O)c1cc(-c2ccccc2)n(CCC(=O)NC(C)CC)c1C (centres unmarked) | -12.5
15 | CN1CC(=O)NC1=NC(=O)C12CC3CC(CC(C3)C1)C2 | -8.73
16 | O=C(NCc1nnc2c3ccccc3c(-c3ccccc3)nn12)c1ccc(Cl)cc1 | -52.4
17 | Cc1cc(C)n2nc(SCCOc3ccc(F)cc3)nc2n1 | -68.8
18 | COc1ccc(CCNCC(O)COc2cccc(Br)c2)cc1OC (centres unmarked) | -67.3
19 | CC1CCCC/C1=N/Nc1ccc([N+](=O)[O-])cc1[N+](=O)[O-] (centres unmarked) | -1.11
20 | COCCNC(=O)c1noc2c1CCc1cc(OC)ccc1-2 | -6.83
21 | COc1ccc([N+](=O)[O-])cc1N(CC(O)CN(CC(C)C)CC(C)C)S(=O)(=O)c1ccc(C)cc1.Cl (centres unmarked) | -13.7
22 | O=C(CN1CCN(Cc2ccccc2)CC1)NCc1ccc(Cl)cc1 | -61.1
23 | Cc1c(C#N)c2ccccc2n1CC(=O)NCC1CCCO1 (centres unmarked) | 16.8
24 | CC(C(=O)Nc1cccc([N+](=O)[O-])c1)N1CCN(C/C=C/c2ccccc2)CC1 (centres unmarked) | -75.6

Row | Structure (SMILES) | hERG current change (%, negative = inhibition) at 10uM [%]
25 | N#Cc1nc(-c2ccco2)oc1N1CCN(c2cccc(Cl)c2)CC1 | -16.1
26 | Cc1cc(C)nc(SC2CCOC2=O)n1 (centres unmarked) | 0.669
27 | CCN(CC)CCn1c(=S)[nH]c2cc(C(=O)NCc3ccc(C)cc3)ccc2c1=O | -57.9
28 | CN(CC(=O)Nc1ccc(F)cc1)C(=O)c1cc([N+](=O)[O-])ccc1N1CCOCC1 | -24.9
29 | COc1ccc(CCNCC(O)COc2ccc(Cl)cc2)cc1OC.Cl (centres unmarked) | -72.1
30 | COc1ccc(C2c3c(oc4ccccc4c3=O)C(=O)N2CCCN2CCOCC2)cc1 (centres unmarked) | -7.15
31 | Cc1ccc(C)c(S(=O)(=O)N2CCN(CC(=O)Nc3ccc4c(c3)OCCO4)CC2)c1 | -13.9
32 | C/C(=N\NC(=O)CN1CCN(S(=O)(=O)c2ccc(C)cc2)CC1)c1ccc(O)cc1 | -6.97
33 | COc1ccc(C(=S)N2CCCC2)cc1C | 4.72
34 | O=C(Nc1cnc2ccccn2c1=O)c1ccc(Cl)cc1 | -23
35 | Cc1ccc(S(=O)(=O)NCC(c2ccccc2)N2CCCCC2)cc1 (centres unmarked) | 1.79
36 | CC(C)(C)NC(=O)N1CCC(CO)(Cc2ccccc2Cl)CC1 | -4.82
37 | COc1cccc(-c2nn(-c3ccccc3)cc2CN2CCCO2)c1 | -5.81
38 | COc1ccc(OC)c(CCNC(=O)C(C)n2nc(C)c3c(C)n(-c4ccccc4)nc3c2=O)c1 (centres unmarked) | -0.756
39 | Cc1cn(S(=O)(=O)c2cc(Br)ccc2Br)cn1 | 1.08
40 | Cc1ccc(N(CC2CO2)S(=O)(=O)c2ccc([N+](=O)[O-])cc2)cc1 (centres unmarked) | -69.3
41 | O=C(COC(=O)C1C2CC3OC(=O)C1C3C2)Nc1ccc(F)cc1 (centres unmarked) | 13.2
42 | CCOC(=O)C1C(c2cccc(F)c2)NC(=S)NC1(O)C(F)(F)F (centres unmarked) | -14.4
43 | O=C(CSc1nc2ccccc2c(=O)n1CCCN1CCOCC1)Nc1ccc2c(c1)OCO2 | -43.6
44 | C(=C\c1ccccc1)/CSc1nnc(-c2cccnc2)n1Cc1ccco1 | -70.8
45 | COC(=O)C1=CN(CCOC23CC4CC(CC(C4)C2)C3)C=C(C(=O)OC)C1c1ccsc1 | 10
46 | Cc1nc(NS(=O)(=O)c2ccccc2)sc1C(=O)N/N=C/c1ccccc1 | -2
47 | COc1cc(C(CCN2CCN(c3ccccc3)CC2)c2c(OC)cc(OC)c3ccc(=O)oc23)cc(OC)c1OC (centres unmarked) | -8.86
